Screening results (PubChem BioAssay)
HPGD block = blocks human HPGD enzyme activity; purified HPGD, NADH fluorescence kinetic, PGE2 substrate; AID 894; P15428; 4.3% of 150,000 active; Potency, µM, for the others: at the top dose activity change, negative = inhibition, usual class: inhibitors; active means well fitted inhibition curve with a large enough effect, not every such curve was filed as active; inconclusive means small, poorly fitted or top-dose-only effect, or another doubt; inactive means no such curve, though single readings can be large or run the other way
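NADH formation kinetics: reaction with 30 uM PGE2 and 1 mM NAD+ (final), 20 nM enzyme, Tris-HCl pH 8 with Tween 20, after 15 min compound preincubation at room temperature. Fluorescence change, last versus first of five reads.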
Tau FP inhib = tau fibrillization inhibition (FP); 0.39% of 280,000 active; K18 P301L tau heparin fibrillization, Alexa594 FP, 6 h; AID 1468; Potency, µM (top dose mostly 57.7 µM), without a hit: at the highest dose activity, negative = inhibition, actives largely listed as inhibitors; P10636; further: nearly all actives have a fitted effect of over 55% in size
Target sequence (P10636 561-689 P618L limits assumed): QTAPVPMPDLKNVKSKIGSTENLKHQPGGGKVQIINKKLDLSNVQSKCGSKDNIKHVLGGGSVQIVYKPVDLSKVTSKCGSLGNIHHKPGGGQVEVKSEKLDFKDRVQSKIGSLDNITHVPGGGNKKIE
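Recombinant K18 P301L […], labeled with Alexa 594 at 0.24 uM over 15 uM unlabeled; heparin inducer 20 uM final; 37 C, 6 hr; FP endpoint.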
ALDH1A1 inh = inhibitors of human aldehyde dehydrogenase 1A1; 7.3% of 220,000 active; P00352; Potency, µM (top dose mostly 75.3 µM), for inactives: at the highest dose activity, negative = inhibition, actives largely listed as inhibitors; AID 1030; Purified ALDH1A1, NADH fluorescence, propionaldehyde substrate; active means well fitted inhibition curve with a large enough effect, not every such curve was filed as active; inconclusive means small, poorly fitted or top-dose-only effect, or another doubt; inactive means no such curve, though single readings can be large or run the other way;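 further: plate controls were no enzyme wells and a reference inhibitor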
Target sequence (P00352 whole entry, looked up): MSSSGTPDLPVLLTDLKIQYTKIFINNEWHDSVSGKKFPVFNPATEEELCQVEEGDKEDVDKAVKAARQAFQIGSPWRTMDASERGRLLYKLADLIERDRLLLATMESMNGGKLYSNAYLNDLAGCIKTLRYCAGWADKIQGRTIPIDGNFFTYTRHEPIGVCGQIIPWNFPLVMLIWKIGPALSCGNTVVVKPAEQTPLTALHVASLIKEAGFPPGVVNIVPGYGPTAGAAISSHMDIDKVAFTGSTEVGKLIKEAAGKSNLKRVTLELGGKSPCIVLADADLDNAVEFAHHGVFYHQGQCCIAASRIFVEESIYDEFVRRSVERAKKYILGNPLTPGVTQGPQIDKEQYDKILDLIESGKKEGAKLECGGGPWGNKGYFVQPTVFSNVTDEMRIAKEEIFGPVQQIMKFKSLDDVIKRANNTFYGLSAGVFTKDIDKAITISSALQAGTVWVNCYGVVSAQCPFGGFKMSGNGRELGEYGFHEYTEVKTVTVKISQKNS
Tau fluor counter = counter-screen for tau fibril formation inhibitors; tau K18 P301L Alexa594 fluorescence, heparin fibrillization; Potency, µM (highest dose often 57.7 µM), inactives show at the top dose activity change, negative = decrease; 0.93% of 280,000 active; AID 1463; further: nearly all actives have a fitted effect of over 55% in size
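Human tau K18 P301L (15 uM unlabeled, 0.24 uM Alexa 594-labeled) in 100 mM sodium acetate pH 7 with 20 uM heparin, 6 hr at 37 C. ThT 30 uM added, 1 hr ambient; Alexa 594 FP and total fluorescence read at 555/632 nm.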
Tau fibril ThT = inhibitors of human tau fibril formation, thioflavin T binding; P10636; recombinant tau K18 P301L (four-repeat tau fragment), heparin-induced fibrillization, ThT fluorescence; Potency, µM (top dose mostly 57.4 µM), without a hit: at the highest dose activity, negative = inhibition, most hits filed as inhibitors; 2.1% of 270,000 active; AID 1460; further: nearly all actives have a fitted effect of over 55% in size
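Recombinant human tau K18 fragment […] carrying P301L, 15 uM unlabeled plus 0.24 uM Alexa 594-labeled, was fibrillized with 20 uM heparin in 100 mM sodium acetate pH 7 for 6 hr at 37 C; 30 uM ThT fluorescence read after 1 hr.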
NPSR antagonist = antagonists of human neuropeptide S receptor cAMP signaling; Q6W5P4; CHO-NPSR cells, cAMP TR-FRET, antagonist mode; Potency, µM (highest dose often 38.3 µM), without a hit: top-dose activity change, negative = inhibition, hits mostly inhibitors; 1% of 220,000 active; AID 1461; further: nearly all actives have a fitted effect of over 50% in size
* hit, by the source's call; [ ] = dose if it differs, or a comment. Shown are actives, neighbours in structure and some others; about 9.5% of the full set was active somewhere. Unless noted, the call rests on the fitted dose curve; in most records, active means well fitted curve in the direction sought with a large enough effect; inconclusive means small, poorly fitted or top-dose-only effect, or another doubt; inactive means no such curve, though single readings can be large; an effect the other way counts as inactive or inconclusive. Unless noted, on the % scale 0 is the no-effect control and ±100 the full control effect; potency means the concentration at half of the fitted maximal effect.

For CN(C)CCCNc1cc(C(C)(C)C)nc2c(-c3ccccc3)cnn12 the results were Tau FP inhib inconclusive, Tau fluor counter 22µM*[quencher], Tau fibril ThT inconclusive and NPSR antagonist inconclusive.
`COc1cccc(OC)c1OCCCN1CCOCC1` gave HPGD block -3%, Tau FP inhib 3%, ALDH1A1 inh -4%, Tau fluor counter 3%, Tau fibril ThT -13% and NPSR antagonist -6%[46.1 µM].
Screening CCCCOC(=O)NS(=O)(=O)c1sc(CC(C)C)cc1-c1ccc(Cn2c(CC)nc3c(C)cc(C)nc32)cc1 returned HPGD block -11%, Tau FP inhib -2%, ALDH1A1 inh -12%, Tau fluor counter -18%, Tau fibril ThT inconclusive and NPSR antagonist 13µM*.
CC(C)(C)OC(=O)N1CCC(c2c(C(=O)N3CCN(c4ccccn4)CC3)cnn2-c2ccccc2Cl)CC1 was read as Tau FP inhib -6%, Tau fluor counter -8% and Tau fibril ThT -12%.
For O=C(NCC(c1cccnc1)N1CCOCC1)Nc1ccccc1 (stereo not given) the results were HPGD block -13%, Tau FP inhib -7%, ALDH1A1 inh 9%, Tau fluor counter 2%, Tau fibril ThT 0% and NPSR antagonist -4%[46.1 µM].
`Cc1ccc(O)c(-c2cc(C(=O)NCc3ccncc3)[nH]n2)c1` gave HPGD block 5µM*, Tau FP inhib -1%, ALDH1A1 inh -7%, Tau fluor counter -7%, Tau fibril ThT -2% and NPSR antagonist -11%[46.1 µM].
For CCOC(=O)C1=C(C)N(c2ccccc2)C(=O)/C1=C\c1ccc(O)c(OC)c1 the results were Tau FP inhib 35µM*, Tau fluor counter 25µM*[quencher] and NPSR antagonist -31%.
For Clc1ccc(CSc2nc3ncccc3[nH]2)cc1 the results were Tau FP inhib -4%, Tau fluor counter -6% and Tau fibril ThT -4%.
`COc1cc2c(C#N)c(N3CCN(c4ccccc4OC)CC3)nc(N)c2c(N)n1` gave HPGD block inconclusive, Tau FP inhib -10%, ALDH1A1 inh inconclusive, Tau fluor counter 13µM*[quencher], Tau fibril ThT 18µM* and NPSR antagonist 0%[46.1 µM].
`Cc1ccc(S(=O)(=O)/C(C#N)=C/c2c(N3CCC(C(N)=O)CC3)nc3ccccn3c2=O)cc1` gave HPGD block 25µM*, Tau FP inhib 8%, ALDH1A1 inh inconclusive, Tau fluor counter -13%, Tau fibril ThT inconclusive and NPSR antagonist -20%[46.1 µM].
Screening O=[N+]([O-])c1ccc(O)c(Nc2ncnc3ccc(Br)cc23)c1 returned Tau FP inhib 4%, ALDH1A1 inh inconclusive, Tau fluor counter -30%, Tau fibril ThT 16µM* and NPSR antagonist -34%.
Screening CC1Cc2cc(S(=O)(=O)N3CCN(c4ccccc4F)CC3)ccc2N1C(=O)C1CCC1 (stereo not given) returned Tau FP inhib -8%, Tau fluor counter -14% and Tau fibril ThT -6%.
Screening CCc1cc2c(nc1CC)CCN(CC/C(C)=N/O[C@@H]1O[C@H](COC(C)=O)[C@H](OC(C)=O)[C@H](OC(C)=O)[C@H]1OC(C)=O)C2 returned Tau FP inhib 1%[11.6 µM], ALDH1A1 inh 17%[13.5 µM], Tau fluor counter -8%[11.6 µM] and Tau fibril ThT -7%[11.5 µM].
CN(Cc1ccccc1)C(=O)CSc1nc2ccccc2c(=O)n1Cc1ccco1 was read as HPGD block -26%, Tau FP inhib 0%, ALDH1A1 inh 7.9µM*, Tau fluor counter -21%, Tau fibril ThT inconclusive and NPSR antagonist inconclusive.
For O=C(Nc1ccc(N2CCCC2)cc1)c1ccccc1F the results were HPGD block -9%, Tau FP inhib 2%, ALDH1A1 inh inconclusive, Tau fluor counter -16%, Tau fibril ThT inconclusive and NPSR antagonist -13%[46.1 µM].
Screening CCOc1ccc(N2C(=O)CC(N(Cc3ccco3)C(C)=O)C2=O)cc1 (stereo not given) returned Tau FP inhib 11%, ALDH1A1 inh 20µM*, Tau fluor counter -3%, Tau fibril ThT 3% and NPSR antagonist -22%.
Screening O=C(O)c1ccc(N2C(=O)c3[nH]nc(-c4ccccc4)c3C2c2cccc(F)c2)cc1 (stereo not given) returned Tau FP inhib -10%, Tau fluor counter 4% and Tau fibril ThT 4%.
Screening COc1ccc(NS(=O)(=O)c2cccc(Cl)c2Cl)cc1S(=O)(=O)N1CCCCC1 returned HPGD block -3%, Tau FP inhib 0%, ALDH1A1 inh 0.35µM*, Tau fluor counter -17%, Tau fibril ThT -5% and NPSR antagonist -17%[46.1 µM].
Screening CC1CCCC(C)N1C(=O)Cn1cc(/C=C2/C(=O)Nc3ccccc32)c2ccccc21 (stereo not given) returned HPGD block -10%, Tau FP inhib 14%, ALDH1A1 inh -12%, Tau fluor counter inconclusive, Tau fibril ThT 14µM* and NPSR antagonist inconclusive.
Screening Cc1cccc(NC(=O)C2CCCN2S(=O)(=O)c2ccc3nc(-c4ccccc4)[nH]c3c2)c1 (stereo not given) returned Tau FP inhib inconclusive, Tau fluor counter 20µM*[quencher] and Tau fibril ThT 1%.
For O=C(COC(=O)C1COc2ccccc2O1)Nc1cccc(S(=O)(=O)N2CCCCC2)c1 (stereo not given) the results were Tau FP inhib -12%, ALDH1A1 inh -11%, Tau fluor counter -10%, Tau fibril ThT 1% and NPSR antagonist 5%.
For COc1ccc(OC)c(CNC(=O)c2cc3c(-c4ccc(OC)c(OC)c4)nn(C)c3s2)c1 the results were Tau FP inhib -14%, Tau fluor counter inconclusive and Tau fibril ThT -10%.
Oc1c(C(c2cccc(Cl)c2)N2CCOCC2)sc2nc(-c3ccco3)nn12 (stereo not given) was read as Tau FP inhib -8%, Tau fluor counter -14% and Tau fibril ThT inconclusive.
`O=C(Nc1ccc2c(c1)OCCO2)Nc1ccc2c(c1)OCO2` gave Tau FP inhib inconclusive, ALDH1A1 inh -9%, Tau fluor counter inconclusive, Tau fibril ThT inconclusive and NPSR antagonist -1%.
CC1CCN(CC2CCN(C(=O)NCc3ccccc3)CC2)CC1 was read as Tau FP inhib -4%, Tau fluor counter 16% and Tau fibril ThT 15%.
`CN1C2C=C3C(C#N)=C(N)C(C#N)(C#N)[C@@H](c4cccc(F)c4)[C@@H]3C1CC2` (stereo not given in full) gave HPGD block -26%, Tau FP inhib inconclusive, ALDH1A1 inh inconclusive, Tau fluor counter -9%, Tau fibril ThT 20µM* and NPSR antagonist -12%[46.1 µM].
CN1CCN(C(=O)c2ccc(S(=O)(=O)c3ccc(Br)cc3)cc2)CC1 was read as Tau FP inhib 0%, ALDH1A1 inh -1%, Tau fluor counter 5%, Tau fibril ThT 7% and NPSR antagonist 13%[46.1 µM].
For O=C(N1CCCCC1)N1CCN(c2ccc(Cl)cc2)CC1 the results were HPGD block inconclusive, Tau FP inhib -7%, ALDH1A1 inh 7.9µM*, Tau fluor counter -10%, Tau fibril ThT -23% and NPSR antagonist -8%[46.1 µM].
